Source: PubChem BioAssay
Only a selection was taken, and hits are over-represented in it overall.
Measles inh: inhibitors of measles virus growth in infected cells | z-score (no concentration beside the values) | infected Vero cells, GFP fluorescence, 64 h; hits give low values | hit rate 0.1% among 33,000 | AID 745; in the data active = z-score below about -3
An asterisk follows results filed as active.

SMILES | Measles inh
C=CCn1c(SCCC)nc2sc3c(c2c1=O)CCCCC3 | 0.91
O=C(CC(c1ccccc1)C1([N+](=O)[O-])C(=O)c2ccccc2C1=O)c1ccccc1 (configuration not stated) | 0.1
COc1cc(OC)cc(C(=O)c2ccc(C(=O)Nc3cc(C(C)C)c(O)cc3C)cc2)c1 | -0.86
CC1CCC(NC(=O)C2c3ccccc3C(=O)N2CCCN2CCOCC2)CC1 (configuration not stated) | -4.9*
COc1ccc(OC(=O)c2ccc(N3C(=O)C4C5CCC(C5)C4C3=O)cc2)cc1 (configuration not stated) | 0.48
COc1ccc(N2CCN(CCNC(=O)c3cc(-c4ccc(Cl)s4)nc4ccccc34)CC2)cc1 | 2.32
COc1cc(C(=O)N2CCc3ccccc32)c([N+](=O)[O-])cc1OC | 0.48
CCc1ccccc1Nc1ncnc2c1cnn2-c1ccc(OC)cc1 | -0.22
CC1CCC(N2CC(=O)N(Cc3ccccc3)C(c3ccc(F)cc3)C2=O)CC1 (configuration not stated) | 0.37
COc1ccc(CNC(=O)C2CC(=O)N(c3ccc(OCc4ccccc4Cl)cc3)C2)cc1 (configuration not stated) | 0.66
O=C(Nc1cccc(-c2nc3cc(Cl)ccc3o2)c1)c1ccc(Br)o1 | -0.44
CCOc1ccc(C2C(C(=O)OC)C(=O)CC(C)(O)C2C(=O)OC)cc1 (configuration not stated) | 1.53
CC(C)CCNC(=O)CSc1nc2ccsc2c(=O)n1Cc1ccc2c(c1)OCO2 | -0.28
CC1(C)C(=O)N(Cc2ccccc2)c2ccccc2N1C(=O)c1ccc(Br)cc1 | -4*
COc1ccc2nc(N=C(NC(=O)c3ccccc3)NC(=O)c3ccccc3)nc(C)c2c1 | -0.53
Cc1cc(C)cc(Nc2ncnc3c2cnn3-c2ccccc2)c1 | -0.32
Cc1ccc(Cl)cc1NC(=O)c1cc(-c2cccs2)nc2ccccc12 | -3.01*
COc1ccc(N2C(=O)c3ccc(C(=O)OCC(=O)c4cccc([N+](=O)[O-])c4)cc3C2=O)cc1 | -5.03*
COc1ccc(-c2csc(=Nc3ccccn3)n2-c2ccccc2)cc1 | -1.09
CCN(CCNS(=O)(=O)c1cc(Br)cc2c1N(C(C)=O)CC2)c1ccccc1 | 0.44
O=C(NCCc1ccccc1)C1CCC(CNS(=O)(=O)c2ccc(Br)s2)CC1 (configuration not stated) | -0.25
COc1ccc(C(=O)Oc2cccc3cccnc23)cc1OC | -0.37
COc1ccc(C2c3sc(=O)[nH]c3SC3C(=O)N(c4ccc(C)cc4)C(=O)C32)cc1 (configuration not stated) | 0.11
Cc1ccc(Cn2c(SCC(=O)c3ccc(F)cc3)nc3ccsc3c2=O)cc1 | -0.75
O=C(NC1CCCCCC1)c1c[nH]c2ccc(S(=O)(=O)N3CCc4ccccc43)cc2c1=O | -3.19*
SMILES | Measles inh
CC(=O)c1ccc(NC(=O)c2ccc(NS(=O)(=O)c3c(C)noc3C)cc2)cc1 | -0.94
CCN(CC)c1ccc2cc(-c3nc(-c4ccc(C)c(C)c4)cs3)c(=O)oc2c1 | 5.47
COc1ccc(-c2nc3cc(C)ccc3o2)cc1N=Cc1cc(Br)cc(OC)c1O | -0.67
O=C1c2ccccc2-c2c1c(-c1cccc(O)c1)nc1ccc3ccccc3c21 | -1.46
O=C(COc1ccc2ccccc2c1)OCC(=O)c1ccc(Br)cc1 | 0.28
CC1(C)C(=O)N(Cc2ccc([N+](=O)[O-])cc2)c2ccccc2N1C(=O)c1ccc(Br)cc1 | -0.47
CCCCN(CCCC)S(=O)(=O)c1cc(Br)cc2c1N(C(C)=O)CC2 | -0.06
O=C(C(Sc1ccccc1)c1ccccc1)N1CCN(c2ccccn2)CC1 (configuration not stated) | -2.53
COc1cc(NC(=O)c2ccc(-c3ccc([N+](=O)[O-])cc3)o2)cc(OC)c1 | -0.29
Cc1ccc(-c2cc(-c3cc(Cl)ccc3O)on2)cc1 | -0.71
CCC(=O)NC(Nc1sc2c(c1C#N)CCCC2)(C(F)(F)F)C(F)(F)F | 1.75
CCc1ccccc1NS(=O)(=O)c1ccc2[nH]cc(C(=O)NC3CCCC3)c(=O)c2c1 | -0.66
COc1ccc(S(=O)(=O)NCC2CCC(C(=O)NCC3CCCO3)CC2)cc1 (configuration not stated) | -1.16
Cc1ccc(CNC(=O)c2ccc3c(c2)NC(=O)C(N2CCCC2)S3)cc1 (configuration not stated) | -0.22
Cc1ccc(C(=O)CC2(O)C(=O)N(Cc3ccccc3)c3ccccc32)cc1 (configuration not stated) | -0.1
CCN(CC)C(=O)Cn1cnc2sc(C(=O)NC3CCCCC3)c(C)c2c1=O | 0.43
O=C(NC1CCCCCC1)c1ccc(CSCc2cccc(Cl)c2)o1 | -0.87
O=C(COC(=O)c1ccc2c(c1)C(=O)N(c1ccc([N+](=O)[O-])cc1)C2=O)c1ccccc1 | 0.42
Cc1cc(C(=O)CSc2nnc3sc4ccccc4n23)c(C)n1CCc1ccccc1 | 0.1
Cc1ccc(Nc2cc(C)nc(-c3ccccc3)n2)cc1 | -3.66*
CCN(c1ccccc1)S(=O)(=O)c1ccc2[nH]cc(C(=O)NC3CCCCC3)c(=O)c2c1 | -2.07
CCOc1ccc(C(=O)Oc2cccc3cccnc23)cc1Br | -3.48*
O=C(Cc1ccccc1)Oc1ccc(N2C(=O)C3C4CCC(C4)C3C2=O)cc1 (configuration not stated) | -6.38*
COc1cc(C(=O)NCc2ccccn2)c([N+](=O)[O-])cc1OC | -0.19
COc1ccc(C=CC2Nc3ccccc3-c3nnc(SC)nc3O2)cc1 (configuration not stated) | -0.4
SMILES | Measles inh
O=C(OCc1ccccc1)c1cccc(N2C(=O)C3C4CCC(C4)C3C2=O)c1 (configuration not stated) | 0.3
COc1ccc(Nc2ncnc3c2cnn3-c2ccccc2)c(OC)c1 | -3.32*
CC(C)c1ccc(NC(=O)c2cc(-c3cccs3)nc3ccccc23)cc1 | -0.09
COc1ccc(Br)cc1CN1C(=O)c2ccccc2C1C(=O)NC1CCC(C)CC1 (configuration not stated) | -1.02
O=C(Nc1cccc(-c2nc3ccccc3s2)c1)c1cccs1 | -0.07
CCN(Cc1ccccc1)S(=O)(=O)c1cc(Br)cc2c1N(C(C)=O)CC2 | -5.58*
CCc1ccc(Oc2coc3cc(OC(C)C(=O)OCC(C)C)ccc3c2=O)cc1 (configuration not stated) | 0.23
COc1ccc(NC(=O)c2ccc(NS(=O)(=O)c3c(C)noc3C)cc2)cc1OC | 0.34
O=C(NC1CCCCCCC1)C1c2ccccc2C(=O)N1CCCN1CCCCC1 (configuration not stated) | -0.55
C=CCSc1nnc2c(n1)OC(c1ccc(OCC)c(C)c1)Nc1ccccc1-2 (configuration not stated) | 0.5
Cc1ccc(CNC(=O)CSc2nc3ccsc3c(=O)n2Cc2ccccc2F)cc1 | -3.87*
Cc1noc(C)c1S(=O)(=O)Nc1ccc(C(=O)Nc2ccc(C(C)C)cc2)cc1 | -3.69*
CC(=O)Oc1cccc2cccnc12 | -0.4
COc1cc(C(=O)c2ccccc2)c([N+](=O)[O-])cc1OC | -3.04*
O=C(COC(=O)c1ccc2c(c1)C(=O)N(c1ccccc1Cl)C2=O)c1cccc([N+](=O)[O-])c1 | 0.75
O=C(Nc1c(-c2cccs2)nc2ccccn12)c1cccc(F)c1 | 0.22
O=C(Nc1cccc(-c2nc3ccccc3s2)c1)c1ccc(Br)o1 | -4.16*
COc1cc(-c2nc(Nc3ccc(C)cc3)c3ccccc3n2)cc(OC)c1OC | -0.38
COc1ccc(Nc2nc(-c3ccc(C)cc3)nc3ccccc23)cc1OC | -1.94
O=C(Nc1cccnc1)c1cc(-c2cccs2)nc2ccccc12 | 0.73
